# Source: PubChem BioAssay (National Center for Advancing Translational Sciences (NCATS))
# Compounds with a hit are over-represented: about 6.2% of the library has one in this group of screens.
# HCMV antiviral – human cytomegalovirus inhibition; HFF cells, HCMV-luciferase reporter, 72 h; active compounds read low; activity change, negative = inhibition, % at 57.5 µM; 4.5% of 410,000 active; AID 1259415; in the data active means activity change below about -60%; inconclusive means no clear call, values can overlap the other calls; inactive means above about -39%
#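 After 16 h attachment at 37C, HFF cells received test compound and HCMV-luciferase (1 PFU/cell); reporter luminescence read 72 h later, data normalized against buffer-only and known inhibitor Salinomycin.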
# LASV entry inh – blocks Lassa virus binding to or entry into cells | Lassa virus pseudotype entry inhibition, cell reporter | 1.2% of 300,000 active | Potency, µM (doses to about 37.9 µM), without a hit: at the highest dose activity change, negative = inhibition, usual class: inhibitors; calls by dose curve; tested in HEK293 cells; further: potency means the concentration at half of the fitted maximal effect; nearly all actives have a fitted effect of over 50% in size
# MARV entry inh – blocks Marburg virus binding to or entry into cells; Marburg virus pseudotyped entry inhibition, cell reporter; Potency, µM (highest dose often 37.8 µM), for inactives: at the highest dose activity change, negative = inhibition, hits mostly inhibitors; 1.8% of 300,000 active; AID 540276; calls by dose curve; tested in HEK293 cells; further: potency means the concentration at half of the fitted maximal effect
# FMDV inh – foot and mouth disease virus antiviral activity. 1.2% of 410,000 active. FMDV antiviral cell-based qHTS. Potency, µM (doses to about 57.9 µM), for inactives: top-dose activity change, negative = inhibition, hits mostly inhibitors; calls by dose curve; tested in HEK293T cells; further: read-out not given here; potency means the concentration at half of the fitted maximal effect; nearly all actives have a fitted effect of over 45% in size
# * = called active by the depositor; u = inconclusive; x = not tested or not shown; ! = a repeat was not active; [ ] = remark or other dose. On the % scale 0 is the no-effect control and ±100 the full control effect.
SMILES,HCMV antiviral,LASV entry inh,MARV entry inh,FMDV inh
CC(=O)N(C)c1ccc(NC(=S)Nc2cccc3ccccc23)cc1,-71*,-1%,u,-10%
COC(=O)c1ccccc1NC(=O)[C@H]1COc2ccccc2O1,x,x,-32%,x
COCC1OC(OC(C)C(O)c2cnc3nc(N)[nH]c(=O)c3n2)C(O)C(OC)C1O (stereo not given),8,x,x,x
O=C(Nc1cccc(S(=O)(=O)Nc2ccc(Cl)cc2)c1)c1ccc(Cl)nc1,-95*,u,u,-25%
O=[N+]([O-])/C=C/c1cn(Cc2ccc(F)cc2)c2ccccc12,u,u,7.3µM*,u
O=C(NCc1nnc2n1CCN(Cc1ccc(C(F)(F)F)cc1)CC2)c1cccc(F)c1,x,x,x,-12%
OCC1(Cc2ccc(F)cc2)CCCN(Cc2ccc(F)cc2Cl)C1 (stereo not given),-21,u,u,u
COc1ccc(-n2nc3c(N4CCC(C(=O)NCc5cccc(C)c5)CC4)nnc(C)c3c2C)cc1,-100*,x,x,-5%
Cc1nn(-c2ccccc2)c(Cl)c1C1C(C#N)=C(N)Oc2n[nH]c(C)c21 (stereo not given),-103*,-16%,27%,0%
COc1ccc(O)c(/C=N/NC(=O)c2ccc(CSc3nc(C)cc(C)n3)cc2)c1,-90*,u,u,u
Cc1ccc(-c2ccc(C(=O)NCc3ccccc3)o2)c2ccccc12,-6,6.5µM*,34%,-1%
CCN(c1ccc(C)cc1C)S(=O)(=O)c1nnc(NC(=O)C(C)C)s1,-73*,x,x,-27%
CNc1nc2c(c(=O)n(C)c(=O)n2C)n1Cc1ccccc1,-65*,-16%,u,u
O=C1CCCC2=C1[C@H]1O[C@](CCCCN3C(=O)c4ccccc4C3=O)(Cc3c1ccc1ccccc31)O2,x,x,-23%[14.2 µM],x
CCOc1ccc(NC(=O)C(C)Sc2nc3ncccc3o2)cc1 (stereo not given),71,24%[46.1 µM],x,17%
CCn1cc(C(=O)NC2CCCc3c2cnn3-c2cccc(C)c2C)cn1 (stereo not given),-99*,x,x,x
COc1ccc(OC)c(Nc2c3c(nc4ccccc24)CCC3)c1,-79*,u,2.8µM*,-24%
COc1cccc(CNC(=O)CCn2cnc3ccccc3c2=O)c1,-3,5%[46.1 µM],x,-13%
CCSc1nnc(NC(=O)COc2ccccc2[N+](=O)[O-])s1,-87*,18%[46.1 µM],u,u
CC(=O)OC1CC2C(C)(C)C(=O)CC[C@]2(C)C2CC[C@]3(C)C(=CC(=O)OC3c3ccoc3)[C@]12C (stereo not given in full),x,x,x,-5%
CN1CCN(c2ccc(Nc3cc4c(cn3)cc(-c3cccc(F)c3)n4C)cc2)CC1,-21,x,x,x
COc1ccc(S(=O)(=O)c2c(O)c(C)cc(NC(=O)c3ccccc3)c2C(C)C)cc1,-63*,-6%[46.1 µM],-16%[46.1 µM],-2%
COCCn1c(-c2cccs2)csc1=Nc1cccnc1,-25,4%[46.1 µM],4%[46.1 µM],22µM*
CCSCCc1nnc(NC(=O)Nc2cccc(C(F)(F)F)c2)s1,-83*,x,x,u
N#CC1=C2N=C(N)c3ccccc3N2C2=C(C(=O)CCC2)C1c1ccc(Cl)cc1 (stereo not given),-91*,u,-30%,-22%
SMILES,HCMV antiviral,LASV entry inh,MARV entry inh,FMDV inh
COc1cc(NC(=O)Nc2c[nH]c(=O)[nH]c2=O)cc(OC)c1OC,-5,2%[46.1 µM],x,-21%
CCCSc1nnc(NC(=O)c2cc(=O)c3ccccc3o2)s1,13,-1%[46.1 µM],u,18%
Cc1ccc(S(=O)(=O)N2C[C@@H]3CCCC[C@@H]3[C@@H](C)[C@H]2c2cn(Cc3ccccc3)c3ccccc23)cc1,-97*,x,x,0%
CCc1nnc2c3ccccc3nc(Nc3ccc(F)c(Cl)c3)n12,0,0%[46.1 µM],3%[46.1 µM],u
CN(C)Cc1c(-c2ccc(Cl)cc2)nc2ccccn12,-8,9%[46.1 µM],u,18%
CC(C)(C)n1nnnc1C1c2ccccc2C(=O)N1CCc1c[nH]c2ccccc12 (stereo not given),-10,x,x,9%
Cc1cc(/C=N/n2cnnc2)c(C)n1-c1ccc(OCc2ccccc2F)cc1,-93*,u,u,x
CC1=C(C(=O)NCc2cccc(F)c2)C2(CCCCC2)OC1=O,-7,14%[46.1 µM],x,-3%
Nc1nc(SCC(=O)Nc2cccc(F)c2)n[nH]1,-100*,x,x,-6%
COC(=O)c1ccccc1NN=Nc1ccccc1[N+](=O)[O-],-101*,x,x,13%
COc1cccc(CSc2nc3sc(C)c(C)c3c(=O)n2Cc2ccco2)c1,33,u,15µM*,-18%
COc1cc2c(cc1OC)C(C)N(C(=O)c1cc(C)on1)CC2 (stereo not given),-66*,u,-25%,-20%
Cc1cc(C)c(C#N)c(Nc2ccc3c(c2)OCCO3)n1,93,x,x,1%
O=C(c1cccn(Cc2ccc(Cl)c(Cl)c2)c1=O)N1CCOCC1,-23,0%,-2%,-9%
Cc1cc(-c2ccnc(-n3ncc(C(=O)NCc4cccnc4)c3C3CC3)n2)c(C)s1,x,x,x,-12%
COc1ccc(CC(=O)N2CCc3cc(OC)c(OC)cc3C2COc2ccc(F)cc2)cc1OC (stereo not given),20,u,x,25µM*
Cc1nnn(-c2nonc2N)c1C(=O)N/N=C/c1cccc2ccccc12,-65*,-3%,u,-4%
O=C(NCc1cccnc1)c1cc(C2CCCN(S(=O)(=O)c3ccccc3)C2)on1 (stereo not given),-19,x,x,-18%
Cc1ccc(-c2nc(N/N=C/c3ccncc3)c3ccccc3n2)cc1,100,u,2.9µM*,1µM*
O=C(Nc1cccnc1)c1ccccc1-c1ccccc1,-60*,x,x,8%
CC(=O)Nc1cccc(-c2ccnc3c2CC(C)(C(=O)NCc2cccs2)O3)c1 (stereo not given),u,x,x,-24%
O=c1[nH]c(Cc2ccccn2)nc2scc(-c3ccccc3Cl)c12,-83*,-1%[46.1 µM],8%[46.1 µM],-23%
Nc1cc(N2CCCCC2)nc(N)[n+]1OS(=O)(=O)[O-],x,x,x,12%[97.4 µM]
COc1ccc(OC)c(/C=C(\C#N)c2nc(-c3ccc(F)cc3)cs2)c1,39,21%[46.1 µM],x,-4%
Cc1cccc(C(O)c2ncc(-c3ccc4ccccc4c3)[nH]2)c1C (stereo not given),5,x,x,39%
CC(=O)c1c(C)oc2ccc(N(C(C)=O)S(=O)(=O)c3ccc(Cl)c([N+](=O)[O-])c3)cc12,10,-29%,-24%[46.1 µM],35µM*
C=C1C(=O)c2sccc2C(c2ccc(OC)c(OC)c2)C1COC(C)=O (stereo not given),-102*,7.9µM*,0.89µM*,13µM*
